The source of these data is PubChem BioAssay (EPA / NIEHS).

Inconclusive results are not listed. The source made the active and inactive calls. How the source made its calls: active means hit-call score of the fitted dose curve at least 0.9, where 1 is the maximum; inconclusive means response in the unintended direction; inactive means score below 0.9.

Chain of Cytochrome P450 2C19 (Homo sapiens) (P33261 whole entry, looked up): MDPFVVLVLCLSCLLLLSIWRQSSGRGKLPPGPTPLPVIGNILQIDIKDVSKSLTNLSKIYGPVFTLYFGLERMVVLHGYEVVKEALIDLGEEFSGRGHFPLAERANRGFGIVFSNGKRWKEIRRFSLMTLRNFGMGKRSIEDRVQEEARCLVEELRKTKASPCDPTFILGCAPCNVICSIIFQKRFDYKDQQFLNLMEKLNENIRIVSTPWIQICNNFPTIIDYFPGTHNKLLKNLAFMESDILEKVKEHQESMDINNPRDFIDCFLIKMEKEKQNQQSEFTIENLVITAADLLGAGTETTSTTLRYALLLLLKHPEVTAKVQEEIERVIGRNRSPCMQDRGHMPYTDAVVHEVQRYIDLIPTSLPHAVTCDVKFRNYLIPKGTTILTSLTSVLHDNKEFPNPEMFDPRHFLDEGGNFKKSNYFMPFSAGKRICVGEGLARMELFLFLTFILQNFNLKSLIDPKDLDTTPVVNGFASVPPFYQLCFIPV

Read-out in this assay: Cytochrome P450 2C19 (Homo sapiens) (UniProt P33261)
In words: CLD_CYP2C19_48hr: CellzDirect (CLD) Gene Expression Assay for xenobiotic metabolism (CYP2C19) at 48 hours (AID 2283700).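 Further: fitted upward so actives raise CYP2C19 mRNA above the 0.2% DMSO vehicle.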 Here is the method:
CLD_48hr is a cell-based, multiplexed-readout assay that uses hepatocyte, a human liver primary cell, with measurements taken at 48 hours after chemical dosing in a 96-well plate.CLD_CYP2C19_48hr is one of 16 assay component(s) measured or calculated from the CLD_48hr assay. It is designed to make measurements of mRNA induction, a form of inducible reporter, as detected with chemiluminescence signals by Quantitative Nuclease Protection Assay (qNPA) technology.Data from the assay component CLD_CYP2C19_48hr was analyzed at the endpoint, CLD_CYP2C19_48hr, in the positive analysis fitting direction relative to DMSO as the negative control and baseline of activity. Using a type of inducible reporter, gain-of-signal activity can be used to understand changes in the reporter gene as they relate to the gene CYP2C19. Furthermore, this assay endpoint can be referred to as a primary readout. To generalize the intended target to other relatable targets, this assay endpoint is annotated to the cyp intended target family, where subfamily is xenobiotic metabolism.
Human hepatocyte cultures were treated daily for two consecutive days with fresh dosing solutions containing appropriate concentrations of the 320 ToxCast chemicals (chemical identities were blinded to CellzDirect and other ToxCast collaborators), vehicle control (0.2% DMSO), and positive control inducers as summarized in Table 1. Due to the large number of treatment groups and chemicals examined, the ToxCast chemicals were divided into two groups (spanning two independent cultures of hepatocytes from separate donor preparations (Hu778: ToxCast plates 1 and 2; Hu776: ToxCast plates 3 and 4). Each preparation of human hepatocyte cultures was treated with respective vehicle control, medium only control, set of six positive controls/reference chemicals for the five hepatic receptor pathways, and a subset of eight of the ToxCast chemicals (indoxacarb, pyrithiobac-sodium, norflurazon, cyhalofop-butyl, methomyl, thiram, acetochlor, and propiconazole). These replicate data, coupled with internal replicates designed within the blinded ToxCast chemical library, provided additional data to evaluate interindividual differences between hepatocyte preparations and their potential impact on chemical profiles.Cell morphology and integrity were evaluated using phase-contrast microscopy as an indicator of hepatocyte cell health (Tyson & Green, 1987). Cultures for each treatment group (i.e., media, vehicle [0.2% DMSO], positive control inducers [multiple concentrations], and the ToxCast chemicals [multiple concentrations]) were observed and cell morphology was assessed relative to vehicle control cultures at each harvest time point (0, 6, 24, or 48 h). […] Images were evaluated at the conclusion of the study to assess changes in cell integrity and account for the effects of chemical exposure on uncharacteristic changes in concentration-dependent gene expression profiles. The results from these determinations of apparent cytotoxicity were annotated (yes/no) alongside the corresponding qNPA data for reference.At the conclusion of each treatment period, hepatocyte cultures (96-well) were washed with 1 volume of HBSS, lysed by addition of 25 ul ArrayPlate lysis buffer (HTG, Tucson, AZ), and 70 ul/well of Denaturation Oil, denatured by incubation at 95C for 10 min, and frozen at approximately -70C until analysis by nuclease protection assay (qNPA) (Roberts et al., 2007). For qNPA analysis, cell lysates were thawed at 50C for approximately 30 min, qNPA probes were added, and samples were incubated at 95C for 10 min to begin the detection process by denaturing the target RNA, dissociating the duplexes and secondary structure hybridization. At the conclusion of the hybridization period, S1 nuclease reagent was added to each sample to digest all nonprotected nucleotides at 50C for 60-90 min. […]
With `COP(=O)(OC)O/C(C)=C/C(=O)N(C)C`, the compound was classed as inactive.

In the case of `COC(=O)NS(=O)(=O)c1ccc(N)cc1`, the call was inactive.

For `CC(C)=CC1C(C(=O)OCc2coc(Cc3ccccc3)c2)C1(C)C` (stereo not drawn), the result was inactive.

With `COCC(=O)N(c1c(C)cccc1C)C(C)C(=O)OC` (stereo not drawn), the result was inactive.

As for `Clc1nc(Cl)nc(Nc2ccccc2Cl)n1`, the call was inactive.

As for `COc1cc(OC)nc(NC(=O)NS(=O)(=O)c2ncccc2OCC(F)(F)F)n1`, the result was inactive.

For the compound `CCOc1nc(F)cc2nc(S(=O)(=O)Nc3c(Cl)cccc3Cl)nn12`, the compound was classed as inactive.

For `COc1cc(Cl)c(OC)cc1Cl`, the result was inactive.

For the compound `CC1(C)C(C(=O)OC(C#N)c2cccc(Oc3ccccc3)c2)C1(C)C` (stereo not drawn), the compound was classed as inactive.

Consider `CCSC(=O)N1CCCCCC1`, for which the outcome was inactive.

As to `O=C(O)c1c(Cl)ccc2cc(Cl)cnc12`, the compound was classed as inactive.

Consider `Cc1nc(N(C)C)nc(OC(=O)N(C)C)c1C`, for which the result was inactive.

As to `CCCC(=NOCC)C1=C(O)CC(CC(C)SCC)CC1=O` (stereo not drawn), the outcome was inactive.

For the compound `N#CN=C1SCCN1Cc1ccc(Cl)nc1`, the compound was called inactive.

In the case of `CO/N=C(/C1=NOCCO1)c1ccccc1Oc1ncnc(Oc2ccccc2Cl)c1F`, the compound was called inactive.

`CCOC(=O)C(C)OC(=O)c1cc(Oc2ccc(C(F)(F)F)cc2Cl)ccc1[N+](=O)[O-]` (stereo not drawn): the call was inactive.

For the compound `CC1(C)CON(Cc2ccccc2Cl)C1=O`, the outcome was inactive.

Regarding `CC(C)(C)C(=O)C(Oc1ccc(Cl)cc1)n1cncn1` (stereo not drawn), the compound was called inactive.

As for `COC(=O)c1c(C(F)F)nc(C(F)(F)F)c(C2=NCCS2)c1CC(C)C`, the call was inactive.

As to `CC1(C)C(C=C(Cl)Cl)C1C(=O)OC(C#N)c1cccc(Oc2ccccc2)c1` (stereo not drawn), the outcome was inactive.

With `C=C(C)CN(CC)c1c([N+](=O)[O-])cc(C(F)(F)F)cc1[N+](=O)[O-]`, the compound was classed as inactive.

Regarding `CCN(CC)C(=O)C(C)Oc1cccc2ccccc12` (stereo not drawn), the call was inactive.

Turning to `CCCN(CC)CC1COC2(CCC(C(C)(C)C)CC2)O1` (stereo not drawn), the result was inactive.

Regarding `CC(C)Oc1cccc(NC(=O)c2ccccc2C(F)(F)F)c1`, the outcome was inactive.

As to `CC(C)N1C(=O)N(c2ccccc2)CSC1=NC(C)(C)C`, the result was inactive.

Take `N#Cc1c(Cl)cccc1Cl`: the outcome was inactive.

Turning to `C=CCOC(=O)C(C)(C)OC(=O)c1cc(-n2c(=O)cc(C(F)(F)F)n(C)c2=O)ccc1Cl`, the call was inactive.

As for `Nc1c(Cl)c(Cl)nc(C(=O)O)c1Cl`, the call was inactive.

Consider `CCNC(=O)NC(=O)C(C#N)=NOC`, for which the result was inactive.

For `CS(=O)(=O)c1ccc(C(=O)C2C(=O)CCCC2=O)c([N+](=O)[O-])c1`, the outcome was inactive.

As for `O=c1n(Cl)c(=O)n(Cl)c(=O)n1Cl`, the outcome was inactive.

As for `CC(C)C1(C)N=C(c2ncccc2C(=O)O)NC1=O` (stereo not drawn), the compound was called inactive.

In the case of `O=C1C2CC=CCC2C(=O)N1SC(Cl)(Cl)Cl` (stereo not drawn), the compound was called inactive.

For `CNC(=O)N(C)c1nnc(C(C)(C)C)s1`, the compound was called inactive.

For the compound `CC(C)N1C(=O)c2ccccc2NS1(=O)=O`, the compound was called inactive.

As to `Nc1cnn(-c2ccccc2)c(=O)c1Cl`, the outcome was inactive.

Consider `CN=C=S`, for which the outcome was inactive.

For the compound `COc1ccc(-c2ccccc2)cc1NNC(=O)OC(C)C`, the compound was classed as inactive.
